Assay results taken from PubChem BioAssay (NCI).
The panel holds about 83,000 compounds, 20% with a hit somewhere; the sample as a whole holds those more often.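 Cell lines were cultured in 96-well plates, exposed to a single compound concentration, and assessed for percent growth 48 hours later.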 Unmarked numbers belong to inactive results. Activity calls are given as the source filed them. The calls were made as follows: active = growth percent below 10; inactive = the rest.

How the values were obtained:
Assay in all cases: NCI-60 one-dose screen, 48 h (100 = growth as untreated, 0 = no growth, -100 = all killed)
Conditions in all cases: 10 µM unless noted
SR leukemia = test system: SR leukemia
RPMI-8226 leukemia = test system: RPMI-8226 leukemia
OVCAR-8 ovarian = test system: OVCAR-8 ovarian
OVCAR-5 ovarian = test system: OVCAR-5 ovarian
OVCAR-4 ovarian = test system: OVCAR-4 ovarian
SK-OV-3 ovarian = test system: SK-OV-3 ovarian
IGROV1 ovarian = test system: IGROV1 ovarian
OVCAR-3 ovarian = test system: OVCAR-3 ovarian
HS 578T breast = test system: HS 578T breast
NCI/ADR-RES ovarian = test system: NCI/ADR-RES ovarian
T-47D breast = test system: T-47D breast
BT-549 breast = test system: BT-549 breast
MDA-MB-435 melanoma = test system: MDA-MB-435 melanoma
MCF7 breast = test system: MCF7 breast
HCT-116 colon = test system: HCT-116 colon
HCC-2998 colon = test system: HCC-2998 colon
SW-620 colon = test system: SW-620 colon
KM12 colon = test system: KM12 colon

SMILES | growth (SR leukemia) | growth (RPMI-8226 leukemia) | growth (OVCAR-8 ovarian) | growth (OVCAR-5 ovarian) | growth (OVCAR-4 ovarian) | growth (SK-OV-3 ovarian) | growth (IGROV1 ovarian) | growth (OVCAR-3 ovarian) | growth (HS 578T breast) | growth (NCI/ADR-RES ovarian) | growth (T-47D breast) | growth (BT-549 breast) [%] | growth (MDA-MB-435 melanoma) | growth (MCF7 breast) | growth (HCT-116 colon) | growth (HCC-2998 colon) | growth (SW-620 colon) | growth (KM12 colon)
COC(=O)c1ccccc1C(=O)c1c(C)cc(C)cc1C | 79.6% | 93.5% | 101% | 101% | 99.9% | 102% | 98.5% | 103% | 100% | 102% | 88.8% | 106 | 97.6% | 102% | 99.7% | 94.4% | – | –
CCOC(=O)CSCCC#N | 94.2% | 106% | 96.8% | 85% | 105% | 92.5% | 107% | 111% | 107% | 100% | 83.4% | 87.2 | 106% | 93.6% | 95.2% | 104% | 100% | 105%
OC(CBr)CCBr (centres undefined) | 78.3% | 98.8% | 99.8% | 106% | 93.5% | 101% | 89.5% | 112% | 103% | 106% | 93.6% | 124 | 97.2% | – | 104% | 111% | 104% | 113%
COC1CC(OC(=O)c2ccc([N+](=O)[O-])cc2)C(COC(=O)c2ccc([N+](=O)[O-])cc2)O1 (centres undefined) | 85.9% | 101% | 91.2% | 99.7% | 97% | 107% | 126% | 111% | 109% | 108% | 104% | 116 | 97.7% | – | 105% | 112% | 99.7% | 109%
C=CCC(OC(C)=O)c1ccc(C(C)C)cc1 (centres undefined) | 116% | 108% | 105% | 109% | 113% | 115% | 123% | 162% | 109% | 107% | 115% | – | 124% | 113% | 110% | 103% | 107% | –
CCCCCCCCCCCCCCCCCC(=O)NCCNC(=O)CCCCCCCCCCCCCCCCC | 0.967% (active) | 86.4% | 98.2% | 94.8% | 95% | 84.5% | 66.3% | 96.9% | 107% | 93.9% | 78.6% | 105 | – | 71.6% | 70.2% | 82.1% | 102% | 96.4%
O=C(CC(CC(=O)c1ccccc1)c1ccccn1)c1ccccc1 | 92.9% | 96.8% | 101% | 105% | 105% | 104% | 96.8% | 106% | 84.8% | 97.4% | 97.2% | 101 | – | 107% | 94% | 97% | 101% | 102%
c1ccc(-c2ccc3ccccc3c2)cc1 | 80.7% | 104% | 97.1% | 99.6% | 108% | 90.5% | 85.3% | 103% | 84.5% | 105% | 81.4% | 98.8 | 103% | 82.2% | 95.9% | 107% | 90.5% | 92.9%
Clc1ccc(-c2noc(/C=C\c3ccccc3)n2)cc1 | 97.8% | 110% | 98.7% | 99.6% | 102% | 95.1% | 96.3% | 102% | 119% | 108% | 89% | 102 | – | 74.4% | 102% | 95.2% | 110% | 100%
S=C(Sc1ccc(Cl)cc1)Sc1ccc(Cl)cc1 | -46.5% (active) | -46.6% (active) | 22.1% | 60.1% | 10.1% | 109% | -49.8% (active) | -64.7% (active) | 7.84% (active) | 5.64% (active) | -1.08% (active) | – | 19.6% | 24% | -68.4% (active) | 24.1% | – | 41%
COC(=O)Cc1cc(COC(C)=O)ccc1C | 75.4% | 110% | 108% | 103% | 114% | 125% | 107% | 109% | 112% | 107% | 110% | – | 116% | 106% | 104% | 106% | – | 114%
N#Cc1ccc(OC(=O)Nc2c(Cl)cc(Cl)cc2Cl)cc1 | 101% | 107% | 105% | 103% | 109% | 99.7% | 98.7% | 112% | 106% | 111% | 91.6% | – | 96.4% | 100% | 101% | 110% | 118% | 107%
Cc1nc(O)cc(=O)[nH]1 | 114% | 114% | 105% | 110% | 114% | 121% | 106% | 115% | 91.4% | 108% | 113% | – | 126% | 101% | 113% | 110% | 109% | 110%
Nc1cc2ccccc2c(O)c1O | 0.498% (active) | 12.7% | -69.9% (active) | 76.1% | -97.7% (active) | 79.3% | 67.3% | -39.9% (active) | 81.7% | 55.3% | -0.96% (active) | – | -81.1% (active) | -43.2% (active) | -66.9% (active) | 113% | -33.6% (active) | 62.3%
C=CCN1CCCC1=O | 90.2% | 96.6% | 110% | 124% | 94.8% | 92.9% | 114% | 128% | 109% | 110% | 100% | – | 101% | 99.6% | 106% | 128% | 102% | 110%
CC(=O)N(CCCCCCN(C(C)=O)C(C)=O)C(C)=O | 99.6% [100 µM] | 107% [100 µM] | 107% [100 µM] | 110% [100 µM] | 101% [100 µM] | 114% [100 µM] | 108% [100 µM] | 113% [100 µM] | 105% [100 µM] | 105% [100 µM] | 101% [100 µM] | – | 98.5% [100 µM] | 87.8% [100 µM] | 101% [100 µM] | 114% [100 µM] | 108% [100 µM] | 99.2% [100 µM]
CC1(C)CC(=O)C=C(N)C1 | 108% | 178% | 97.1% | 89.3% | 91.7% | 145% | 101% | 106% | 77.9% | 83.4% | 141% | – | 99.2% | 160% | 102% | 45.4% | 96% | 124%
O=C(NCc1ccco1)Nc1cccc2c(NC(=O)NCc3ccco3)cccc12 | 69.4% [100 µM] | 33.9% [100 µM] | -73.4% [100 µM] (active) | 66.4% [100 µM] | 92.3% [100 µM] | 111% [100 µM] | 66.3% [100 µM] | 97.5% [100 µM] | 88.2% [100 µM] | 103% [100 µM] | 69.2% [100 µM] | – | 40% [100 µM] | 60.1% [100 µM] | 15% [100 µM] | 74.5% [100 µM] | 23.1% [100 µM] | 61.1% [100 µM]
